{
  "source": "paper PMC4336329",
  "about": "(PLoS ONE, 2015)",
  "note": "Out of some 310,000 compounds screened, about 14,000 (4.5%) showed an effect of 50% or more. Effects have a minus sign here. The sample holds strong results, similar compounds and a random draw of the others, so the mix is not that of the screen.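 Also: peak tail current of the secondary pulse compared with the same well before compound.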",
  "data": [
    {"molecular_target": "human ether-à-go-go-related gene (hERG) potassium channel (human, UniProt Q12809)", "sequence (Q12809 whole entry, looked up)": "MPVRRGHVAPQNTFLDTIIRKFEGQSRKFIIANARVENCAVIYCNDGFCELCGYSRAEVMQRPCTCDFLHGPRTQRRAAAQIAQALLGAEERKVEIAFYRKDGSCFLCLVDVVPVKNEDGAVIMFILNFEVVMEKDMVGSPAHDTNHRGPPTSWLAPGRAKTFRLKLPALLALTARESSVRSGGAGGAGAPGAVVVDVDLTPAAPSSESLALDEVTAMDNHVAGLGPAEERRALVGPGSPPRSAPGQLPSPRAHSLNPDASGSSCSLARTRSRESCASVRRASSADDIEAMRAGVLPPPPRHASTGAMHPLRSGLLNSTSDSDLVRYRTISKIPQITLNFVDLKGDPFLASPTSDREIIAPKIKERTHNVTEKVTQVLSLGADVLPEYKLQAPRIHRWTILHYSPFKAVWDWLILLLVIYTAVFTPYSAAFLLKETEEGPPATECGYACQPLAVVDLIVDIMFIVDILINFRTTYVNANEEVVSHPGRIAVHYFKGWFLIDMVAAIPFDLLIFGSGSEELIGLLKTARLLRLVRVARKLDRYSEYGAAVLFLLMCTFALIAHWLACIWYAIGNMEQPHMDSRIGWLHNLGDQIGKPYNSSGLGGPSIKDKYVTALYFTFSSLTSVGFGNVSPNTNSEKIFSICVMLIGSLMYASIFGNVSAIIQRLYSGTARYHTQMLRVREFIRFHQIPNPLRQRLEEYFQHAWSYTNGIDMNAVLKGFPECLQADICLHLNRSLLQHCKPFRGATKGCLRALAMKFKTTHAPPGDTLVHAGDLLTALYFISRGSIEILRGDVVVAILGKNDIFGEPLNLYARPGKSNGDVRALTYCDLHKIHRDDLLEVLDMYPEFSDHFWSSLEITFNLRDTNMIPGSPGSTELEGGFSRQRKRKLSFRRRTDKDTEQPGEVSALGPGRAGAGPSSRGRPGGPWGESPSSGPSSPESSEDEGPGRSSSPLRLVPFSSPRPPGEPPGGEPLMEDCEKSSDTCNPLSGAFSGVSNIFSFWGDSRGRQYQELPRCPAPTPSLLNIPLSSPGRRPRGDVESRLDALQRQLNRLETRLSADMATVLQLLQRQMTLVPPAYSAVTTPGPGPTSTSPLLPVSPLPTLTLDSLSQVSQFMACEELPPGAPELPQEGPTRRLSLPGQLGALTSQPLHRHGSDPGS", "test": "primary screen, population patch clamp on CHO cells stably expressing hERG; higher = less effect of the substance", "units": {"hERG current change (%, negative = inhibition) at 10uM": "%"}, "values": [
      {"smiles": "CC12CN3CN(C1)CC(c1ccccc1)(C3)C2=O", "hERG current change (%, negative = inhibition) at 10uM": 12.7},
      {"smiles": "Cc1ccc(S(=O)(=O)N(C)C)cc1-n1c(SCC(=O)Nc2ccc(F)cc2Cl)nc2ccccc2c1=O", "hERG current change (%, negative = inhibition) at 10uM": 0.00438},
      {"smiles": "COc1ccc(C(=O)C2CCCN(Cc3ccc(NC(C)=O)cc3)C2)cc1OC", "note": "(stereo not drawn)", "hERG current change (%, negative = inhibition) at 10uM": -21.1},
      {"smiles": "O=C(c1ccccc1OCc1ccc(Cl)cc1)N1CCN(c2ccccn2)CC1", "hERG current change (%, negative = inhibition) at 10uM": -42.4},
      {"smiles": "CCN(c1ccccc1)S(=O)(=O)c1ccc(OCC(=O)N2CCCC2)cc1", "hERG current change (%, negative = inhibition) at 10uM": -10.4},
      {"smiles": "COc1ccc(CNC(=O)c2oc3ccc(S(=O)(=O)N4CCOCC4)cc3c2C)cc1", "hERG current change (%, negative = inhibition) at 10uM": 7.71},
      {"smiles": "CCN(CC)CCCn1c2c(c(SCC(=O)Nc3ccc(OC(F)(F)F)cc3)nc1=O)CCC2", "hERG current change (%, negative = inhibition) at 10uM": -67.7},
      {"smiles": "Nn1c(SC/C=C/c2ccccc2)nnc1-c1ccncc1", "hERG current change (%, negative = inhibition) at 10uM": -8.06},
      {"smiles": "CCN(CC)CCCn1c(=S)[nH]c2cc(OC)c(OC)cc2c1=O", "hERG current change (%, negative = inhibition) at 10uM": -2.6},
      {"smiles": "COc1ccc(C(=O)NC2CC3CCCC(C2)N3CC(C)C)cc1", "note": "(stereo not drawn)", "hERG current change (%, negative = inhibition) at 10uM": -34.7},
      {"smiles": "COc1ccc(NC(=O)CNC(=O)Cc2cccc3ccccc23)c(OC)c1", "hERG current change (%, negative = inhibition) at 10uM": 2.01},
      {"smiles": "CCc1cccc(NC(=O)CCCN2C(=O)C(c3ccccc3)Oc3cccnc32)c1", "note": "(stereo not drawn)", "hERG current change (%, negative = inhibition) at 10uM": -2.79},
      {"smiles": "COc1ccc(CN(CC(=O)NCc2ccc(F)cc2)C(=O)CCC(=O)Nc2ccccn2)cc1", "hERG current change (%, negative = inhibition) at 10uM": -28.2},
      {"smiles": "Cc1ccc(NC(=O)[C@H](Cc2ccccc2)NC(=O)C2CCNCC2)cc1", "hERG current change (%, negative = inhibition) at 10uM": 5.64},
      {"smiles": "CN(C)C(CNc1ncnc2sc3c(c12)CCCCC3)c1ccco1", "note": "(stereo not drawn)", "hERG current change (%, negative = inhibition) at 10uM": -35.4},
      {"smiles": "CN(CC(=O)Nc1ccc(Cl)c(C(F)(F)F)c1)C(=O)/C=C/c1ccco1", "hERG current change (%, negative = inhibition) at 10uM": 5.99},
      {"smiles": "CCOC(=O)c1c(NC(=O)CN2CCCc3ccccc32)sc(C(C)=O)c1C", "hERG current change (%, negative = inhibition) at 10uM": 5.24},
      {"smiles": "CCN(CC)S(=O)(=O)c1ccc(N2CCN(C)CC2)c(NC(=O)COc2ccc(F)cc2Cl)c1", "hERG current change (%, negative = inhibition) at 10uM": -59},
      {"smiles": "Cc1ccc(N2CC(NC(=O)N3CCN(C(=O)c4ccco4)CC3)CC2=O)cc1", "note": "(stereo not drawn)", "hERG current change (%, negative = inhibition) at 10uM": -52.6},
      {"smiles": "O=C(NCCc1csc(-c2ccccc2)n1)c1ccccc1F", "hERG current change (%, negative = inhibition) at 10uM": -49.5},
      {"smiles": "CO[C@@]1(NC(=O)CSCC#N)C(=O)N2C(C(=O)[O-])=C(CSc3nnnn3C)CS[C@@H]21.[Na+]", "hERG current change (%, negative = inhibition) at 10uM": 4.09},
      {"smiles": "Br.N=c1n(CCN2CCCCC2)c2ccccc2n1CC(=O)c1ccc(Cl)c(Cl)c1", "hERG current change (%, negative = inhibition) at 10uM": -72.6},
      {"smiles": "Cc1ccc(NC(=O)Cn2nnc3ccccc32)cc1", "hERG current change (%, negative = inhibition) at 10uM": 12.1},
      {"smiles": "COc1cc(N=CC2=C(O)c3ccccc3C2=O)cc(OC)c1", "hERG current change (%, negative = inhibition) at 10uM": 8.36},
      {"smiles": "COc1ccc(N)c2c1C(=O)c1ccccc1C2=O", "hERG current change (%, negative = inhibition) at 10uM": -10.4},
      {"smiles": "O=C1CSC(c2cccnc2)N1c1cccc(Cl)c1", "note": "(stereo not drawn)", "hERG current change (%, negative = inhibition) at 10uM": -1.13},
      {"smiles": "CN(Cc1cn[nH]c1-c1ccc2c(c1)OCO2)C1CCOCC1", "hERG current change (%, negative = inhibition) at 10uM": 12.7},
      {"smiles": "Nc1nc(SCC(=O)NCc2ccco2)[nH]c(=O)c1-c1ccccc1", "hERG current change (%, negative = inhibition) at 10uM": 22.3},
      {"smiles": "Cc1cc(NC(=O)CSc2ccc3c(c2)OCCO3)no1", "hERG current change (%, negative = inhibition) at 10uM": -8.22},
      {"smiles": "O=[N+]([O-])c1cc2c(cc1Br)CCN2", "hERG current change (%, negative = inhibition) at 10uM": 11.2},
      {"smiles": "S=C(NCCc1ccccc1)NCCc1cnc[nH]1", "hERG current change (%, negative = inhibition) at 10uM": -4.01},
      {"smiles": "CC(=O)c1ccc(OCC(=O)OC(C)C(=O)NC2CCCCC2C)cc1", "note": "(stereo not drawn)", "hERG current change (%, negative = inhibition) at 10uM": 26.9},
      {"smiles": "Cc1cc(C)cc(NC(=O)CSc2nc(=O)n(CCCN3CCOCC3)c3c2CCCC3)c1", "hERG current change (%, negative = inhibition) at 10uM": -55.2},
      {"smiles": "COc1ccc(C(=O)Nc2cc(-c3nn4c(C)nnc4s3)ccc2C)cc1", "hERG current change (%, negative = inhibition) at 10uM": -41.8},
      {"smiles": "O=C(NCCCN1CCOCC1)c1ccc(-n2nc(C(F)(F)F)cc2-c2cccs2)cc1", "hERG current change (%, negative = inhibition) at 10uM": -80.4},
      {"smiles": "Cn1nc(C(=O)NC2CCCCC2)c2ccccc2c1=O", "hERG current change (%, negative = inhibition) at 10uM": -15.3},
      {"smiles": "CCO[C@@H]1OC(C(=O)Nc2ccccc2)=C[C@H](C)[C@H]1CCCO", "hERG current change (%, negative = inhibition) at 10uM": 1.08},
      {"smiles": "Fc1ccc(/C=N/c2c(-c3ccc(F)cc3)nc3n2CCS3)cc1", "hERG current change (%, negative = inhibition) at 10uM": -4.46},
      {"smiles": "COc1cccc(CNC(=O)CCC2CCCN(Cc3ccc(OC(F)F)cc3)C2)c1", "note": "(stereo not drawn)", "hERG current change (%, negative = inhibition) at 10uM": -76.6},
      {"smiles": "O=C(NCCN1CCN(Cc2ccc([N+](=O)[O-])cc2)CC1)C(=O)Nc1ccccc1", "hERG current change (%, negative = inhibition) at 10uM": -64.3},
      {"smiles": "O=C(Nc1ccccc1N1CCN(C(=O)c2ccc(Cl)cc2)CC1)c1cccc(F)c1", "hERG current change (%, negative = inhibition) at 10uM": -78.9},
      {"smiles": "O=C(O)CCCCCNC(=O)CCn1cnc2ccccc2c1=O", "hERG current change (%, negative = inhibition) at 10uM": 5.02},
      {"smiles": "CCN(CC)CCN1C(=O)C(=O)/C(=C(/O)c2c(C)[nH]c(C(=O)OC)c2C)C1c1ccccc1OC", "note": "(stereo not drawn)", "hERG current change (%, negative = inhibition) at 10uM": 20.8},
      {"smiles": "Cc1oc(-c2cccc(Cl)c2)nc1CN1CCC(C(=O)N2CCN(c3ccccc3F)CC2)CC1", "hERG current change (%, negative = inhibition) at 10uM": -69.1},
      {"smiles": "Cc1ccc(C(=O)NCC(c2ccco2)N2CCc3ccccc3C2)cc1C", "note": "(stereo not drawn)", "hERG current change (%, negative = inhibition) at 10uM": -5.02},
      {"smiles": "CCN(CC)CCNCc1cc(Br)ccc1OCC(=O)NCc1ccccc1.Cl", "hERG current change (%, negative = inhibition) at 10uM": -83.2},
      {"smiles": "O=C(O)c1ccc(CSc2nnc(-c3cccnc3)n2-c2ccc(Br)cc2)cc1", "hERG current change (%, negative = inhibition) at 10uM": 15.1},
      {"smiles": "CC1CC(C)CN(CCCNC(=O)Cn2ncc3c([nH]c4ccccc43)c2=O)C1", "note": "(stereo not drawn)", "hERG current change (%, negative = inhibition) at 10uM": -18},
      {"smiles": "CCn1c2c(c3cc(OCC(C)C)ccc31)CCCC2=O", "hERG current change (%, negative = inhibition) at 10uM": 6.13},
      {"smiles": "COCCCNC(=O)CSc1nc2ccc(N3CCOCC3)cc2c(=O)n1CCc1ccccc1", "hERG current change (%, negative = inhibition) at 10uM": -59.8},
      {"smiles": "Cn1cc(CN2CCN(c3cnccn3)CC2)c(-c2cccc(Cl)c2)n1", "hERG current change (%, negative = inhibition) at 10uM": 6.29},
      {"smiles": "COc1ccc(-n2nc(C(=O)NCc3ccco3)c3ccccc3c2=O)cc1", "hERG current change (%, negative = inhibition) at 10uM": -17.1},
      {"smiles": "CCCCC[C@H]1CN(CCCC)C(=O)[C@@H]1CC(=O)NCc1ccc(OC)cc1", "hERG current change (%, negative = inhibition) at 10uM": -71},
      {"smiles": "CC1CCCCN1C(=O)COC(=O)c1cccc(NS(=O)(=O)c2ccccc2)c1", "note": "(stereo not drawn)", "hERG current change (%, negative = inhibition) at 10uM": 0.629},
      {"smiles": "COc1ccc(-c2cc(C)no2)cc1S(=O)(=O)NCc1cccc(C)c1", "hERG current change (%, negative = inhibition) at 10uM": -41.5},
      {"smiles": "COc1ccccc1N1CCN(C(=O)c2cccc(N3C(=O)C4C5C=CC(C5)C4C3=O)c2)CC1", "note": "(stereo not drawn)", "hERG current change (%, negative = inhibition) at 10uM": 5.22},
      {"smiles": "COc1ccccc1C(=O)Nc1ccnn1C1CCN(C/C=C/c2ccccc2)CC1", "hERG current change (%, negative = inhibition) at 10uM": -78.9},
      {"smiles": "CCS(=O)(=O)NCc1csc(-c2ccccc2)n1", "hERG current change (%, negative = inhibition) at 10uM": 18},
      {"smiles": "CCCOc1ccc2oc(=O)c3c(c2c1)CCCN3C(=O)CN1CCCC(C(=O)OCC)C1", "note": "(stereo not drawn)", "hERG current change (%, negative = inhibition) at 10uM": -65.5},
      {"smiles": "CCC[N+](CC#Cc1ccccc1)(CCC)CC(=O)OCC", "hERG current change (%, negative = inhibition) at 10uM": -1.25},
      {"smiles": "COc1ccc(NC(=O)CCN2CC(C)OC(C)C2)c(OC)c1.Cl", "note": "(stereo not drawn)", "hERG current change (%, negative = inhibition) at 10uM": 13.2},
      {"smiles": "Cc1ccc(C)c(-n2c(C)cc(/C=N/NC(=O)c3c(C)nc4cc(C)ccn34)c2C)c1", "hERG current change (%, negative = inhibition) at 10uM": -0.122},
      {"smiles": "CCc1ccccc1NC(=O)CSc1n[nH]c(C)c1[N+](=O)[O-]", "hERG current change (%, negative = inhibition) at 10uM": -8.12}
    ]}
  ]
}
